HT1080-NT tox – kills 2HG-producing HT-1080-NT fibrosarcoma cells. Potency, µM (doses to about 46.1 µM), actives largely listed as cytotoxic. 360,000 tested, 1.6% active. HT-1080-NT fibrosarcoma viability, CellTiter-Glo ATP luminescence, 48 h;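 note: NT is the 2HG producing partner of a matched IDH1 knockdown line; nearly all actives have a fitted effect of over 55% in size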
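HT-1080-NT fibrosarcoma cells (2HG-overproducing), 750 cells/well in RPMI with 5% FBS, dosed after 2 h and incubated 48 h at 37C. CellTiter-Glo luminescence normalized to DMSO and no-cell wells; concentration-response curves fitted and classed.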
IL1B secr inh – blocks inflammasome-driven IL-1 beta release; THP-1 LPS/ATP IL-1B secretion, AlphaLISA, 16 h; active compounds read low; activity change, % at 57.5 µM; 360,000 tested, 4.7% active; AID 743279; in the data active = activity change below about -50%; inconclusive = mostly about -30% to -49%
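THP-1 cells pretreated 1 hr with compounds (up to 57.5 uM final), then stimulated with LPS (250 ng/mL final) plus ATP (1.25 mM final); secreted IL-1B measured by AlphaLISA after 16 hr, decreased signal indicating inhibition.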
KB-3-1 tox – KB-3-1 parental cell cytotoxicity; KB-3-1 viability, CellTiter-Glo ATP luminescence, 72 h; Potency, µM (top dose mostly 46.1 µM), hits mostly cytotoxic; 400,000 tested, 1.4% active; note: nearly all actives have a fitted effect of over 60% in size
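Cytotoxicity measured as CellTiter-Glo luminescence after 72 h at 37 C. Compound titrations were pinned onto drug-naive KB-3-1 parental adenocarcinoma cells grown in DMEM with 10% FBS, and normalized data fitted to concentration-response curves.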
KB-V1 cytotox – kills drug-selected multidrug resistant KB-V1 cells; KB-V1 MDR cells viability, CellTiter-Glo, 72 h; Potency, µM (top dose mostly 46.1 µM), most hits filed as cytotoxic; 400,000 tested, 3.4% active; AID 1347076; note: nearly all actives have a fitted effect of over 60% in size
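Cells of the MDR subline KB-V1 are plated, dosed with compound at multiple concentrations, and incubated 72 h at 37 degrees C; CellTiter-Glo is then added and luminescence read after 10 min.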
HT1080 IDH1KD tx – kills HT-1080 cells with IDH1 knockdown; HT-1080 IDH1 knockdown viability, ATP luminescence, 48 h; Potency, µM (top dose mostly 46.1 µM), actives largely listed as cytotoxic; 360,000 tested, 2% active; AID 686971
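Cytotoxicity counter-line: IDH1KD HT-1080, 48 h, CellTiter-Glo. Curves classed by r2, magnitude and activity.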
Numbers stand for hits; i = inactive; ? = inconclusive; nt = no result given. Sampled rows, rich in hits. Any-hit rate of the full collection: about 8.8%. Unless noted, calls come from the whole dose curve; as a rule, active = well fitted curve in the direction sought with a large enough effect; inconclusive = small, poorly fitted or top-dose-only effect, or another doubt; inactive = no such curve, though single readings can be large; an effect the other way counts as inactive or inconclusive.

SMILES	HT1080-NT tox	IL1B secr inh	KB-3-1 tox	KB-V1 cytotox	HT1080 IDH1KD tx
O=C1NC(=O)C(=Cc2ccc(-c3ccc(F)cc3O)o2)C(=O)N1	?	-77	i	i	?
C[C@@H]1CN([C@@H](C)CO)C(=O)CCCn2nncc2CO[C@H]1CN(C)C(=O)Oc1cccc2ccccc12	i	i	i	i	i
CC1Oc2cc3c(-c4c(O)cc(O)c5c(O)c6c(cc45)OC(C)C(C)C6=O)c(O)cc(O)c3c(O)c2C(=O)C1C (stereo not drawn)	4.6µM	?	?	?	8.2µM
CCOC(=O)c1c(N)n(CCCOC(=O)c2ccco2)c2nc3ccccc3nc12	23µM	i	12µM	?	18µM
C[C@]12CCC3C(C[C@@H](O)[C@H]4C[C@@H](O)CC[C@]34C)C1CC[C@@H]2O (stereo partly drawn)	i	i	i	i	i
CCCC1=Nc2cc(C(=O)NCCCN(CC)CC)ccc2Sc2ccccc21	nt	nt	?	i	nt
CSCc1nnc2n1-c1ccc(Cl)cc1C(c1ccccc1)=NC2	i	i	?	16.4µM	i
CCCNC(=O)N1[C@H]2CC[C@@H]1C(C(=O)OC)=C(c1ccc(C(C)=O)cc1)C2	i	i	i	?	i
Cc1cccc(NC2=NCCCS2)c1	i	i	i	i	i
O=c1c2ccccc2nc(/C=C/c2ccccc2F)n1-c1ccccc1O	i	-87	i	i	i
C=CC[N+]1(C)C2CCC1CC(O)C2 (stereo not drawn)	i	i	i	i	i
CC(=O)O[C@H]1C(=O)[C@@]2(C)C([C@H](OC(=O)c3ccccc3)[C@]3(O)C[C@H](OC(=O)[C@H](O)[C@@H](NC(=O)Cc4ccccc4)c4ccccc4)C(C)=C1C3(C)C)[C@]1(OC(C)=O)CO[C@@H]1C[C@@H]2O (stereo partly drawn)	0.517µM	i	0.0073µM	?	?
COc1ccc(C(=O)CN2CCOCC2)cc1	nt	nt	i	i	nt
COc1ccc(NP(=O)(Oc2cccc(C)c2)Oc2cccc(C)c2)cc1OC	i	i	?	?	i
CCOC(=O)c1ccccc1OC(=O)NNc1ccccc1	5.8µM	i	12µM	i	12µM
O=[N+]([O-])c1nccn1CC(O)CN1CC1 (stereo not drawn)	i	i	i	i	i
C[C@]12CCC(=O)C=C1CCC1C2CC[C@@]2(C)C1CC[C@@H]2O (stereo partly drawn)	i	i	4.6µM	2.3µM	i
CCCNC(=O)c1c(N)n(Cc2ccco2)c2nc3ccccc3nc12	11µM	-89	i	i	?
CCOC(=O)[C@]12Cc3cc(N(C)C)ccc3[C@H]1N(Cc1ccccc1)C(=O)c1ccccc12	i	i	?	?	i
CC12C=CC(=O)C=C1CCC1C2C(O)CC2(C)C1CCC2(C)O (stereo not drawn)	i	i	i	i	i
CN(C)C(=O)O/N=C(\N)COc1ccc(C(C)(C)C)cc1	11.6µM	i	i	?	20.6µM
Clc1ccc(C(c2ccc(Cl)cc2)n2cc[n+](CC(OCc3ccc(Cl)cc3Cl)c3ccc(Cl)cc3Cl)c2)cc1 (stereo not drawn)	5.2µM	-108	?	?	5.8µM
O=C(c1ccco1)N1CCN(c2nc(C3CC3)nc3sc4c(c23)CCCC4)CC1	?	i	i	21µM	?
O=c1[nH]c2ccccc2n1C1CCN(C(CCc2ccccc2)c2nnnn2Cc2ccccc2)CC1 (stereo not drawn)	7.31µM	-93.1	?	6.51µM	6.51µM
Cn1c(O)c(/C=N/Nc2ccccc2)c(=O)n(C)c1=O	8.2µM	i	i	i	7.31µM
SMILES	HT1080-NT tox	IL1B secr inh	KB-3-1 tox	KB-V1 cytotox	HT1080 IDH1KD tx
Cc1ccccc1N1C(=O)NC(=O)/C(=C\c2cnn(-c3ccccc3)c2)C1=O	?	-96.2	i	i	?
Nc1c(C(=O)NCc2ccco2)c2nc3ccccc3nc2n1CCN1CCCCC1	?	-63	i	i	?
Cc1cc(OCC(=O)N2CCN(CCc3ccncc3)CC2)ccc1Cl	nt	nt	i	i	nt
COC(=O)C1=C(c2ccc(Cl)c(C(F)(F)F)c2)C[C@@H]2CC[C@H]1N2C(=O)NCCOc1ccccc1	?	-80.8	i	i	i
O=C1NC(=O)N(Cc2ccccc2)C(=O)/C1=C\C=C\c1ccco1	?	-212	i	?	3.7µM
O=C1NC(=O)C(=Cc2ccc(Sc3ccccc3)o2)C(=O)N1	18µM	-100	i	?	13µM
Cc1cc(C(=O)OCC(=O)Nc2cccc(F)c2)c(C)n1C1CC1	i	i	i	i	i
CC(=O)O[C@@]12CO[C@@H]1C[C@H](O)[C@@]1(C)C(=O)[C@H](O)C3=C(C)[C@@H](OC(=O)[C@H](O)[C@@H](NC(=O)c4ccccc4)c4ccccc4)C[C@@](O)([C@@H](OC(=O)c4ccccc4)C12)C3(C)C (stereo partly drawn)	0.0073µM	i	0.0073µM	8.2µM	?
C[C@]1(O)CCC2C3CC[C@H]4C[C@@H](OC(=O)CNC(=O)CN)CC[C@]4(C)C3CC[C@@]21C (stereo partly drawn)	i	i	i	i	i
O=C(c1ccco1)N1Cc2ccccc2-n2nncc2C1	i	i	?	?	i
C=CCNC(=O)c1c(N)n(CCN2CCOCC2)c2nc3ccccc3nc12	?	?	i	i	i
CCCOc1ccccc1OCC(=O)N1CCN(CC(=O)N2CCOCC2)CC1	i	i	i	i	i
O=C(O)CP(=O)(O)c1ccc(Cl)cc1	i	i	i	i	i
Cc1ccccc1-[n+]1c(-c2ccccc2)cc(-c2ccccc2)cc1-c1ccccc1	7.3µM	-90	6.5µM	i	7.3µM
COP(=S)(OC)SCn1nnc2ccccc2c1=O	nt	-93	i	i	nt
Cc1nnc2ccc(-c3cccc(C(F)(F)F)c3)nn12	i	i	i	12µM	i
CCOC(=O)CSc1ccc(C(=O)N2CCC3(CC2)OCCO3)cc1[N+](=O)[O-]	i	i	i	i	i
CCCCCN=C(N)N/N=C/c1c[nH]c2ccc(OC)cc12	2.9µM	i	?	i	5.8µM

Screening data: PubChem, National Center for Advancing Translational Sciences (NCATS)
